Data as given in the supplement of paper PMC9262897, “Low-cost anti-mycobacterial drug discovery using engineered E. coli” (Nature Communications, 2022).
Where a name gives a salt, the structure may show the parent alone. ± gives the standard deviation of the averaged measurements.

test system: E. coli TESEC Mtb Alr; test: growth (OD600 after 10 h); higher = more growth (less inhibition); conditions: arabinose 10000000 nM; compound 0.1 mM; raw OD600 reference: median of DMSO wells 0.146, cell-free background 0.041
Description: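 TESEC Mtb Alr E. coli, or the Alr+ wild-type control, in 384-well plates with Prestwick library compounds at 0.1 mM and 1% DMSO, across arabinose induction levels of 1E3 to 1E7 nM. Growth is read as OD600 after 10 h at 37 °C in triplicate biological replicates.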

Q: With CCOC(=O)C1=C[C@]2(CC)CCCN3CCc4c(n1c1ccccc41)[C@@H]32 [Vinpocetine] as the compound, how does the growth read?
A: 0.143 ± 0.0046

Q: Which growth does the source give for COc1ccccc1O [Guaiacol] here?
A: 0.135 ± 0.0042

Q: CC(=O)Oc1ccccc1C(=O)O [Acetylsalicylic acid] was tested. Which growth did it give?
A: 0.147 ± 0.0031

Q: Which growth does the source give for C[C@]12CC[C@@H]3c4ccc(O)cc4C[C@@H](CCCCCCCCC[S+]([O-])CCCC(F)(F)C(F)(F)F)[C@H]3[C@@H]1CC[C@@H]2O (stereo not given in full) [Fulvestrant] here?
A: 0.137 ± 0.005

Q: For CC(=O)O[C@H]1C[C@@H]2CC[C@@H]3[C@H](CC[C@@]4(C)[C@H]3C[C@H]([N+]3(C)CCCCC3)[C@@H]4OC(C)=O)[C@@]2(C)C[C@@H]1N1CCCCC1 [Vecuronium bromide], which growth is on record?
A: 0.07727 ± 0.00072

Q: Which growth does the source give for NS(=O)(=O)c1cc(C2(O)NC(=O)c3ccccc32)ccc1Cl (stereo not given) [Chlorthalidone] here?
A: 0.144 ± 0.0027

Q: For CC[C@H]1OC(=O)[C@H](C)[C@@H](O[C@H]2C[C@@](C)(OC)[C@@H](O)[C@H](C)O2)[C@H](C)[C@@H](O[C@@H]2O[C@H](C)C[C@H](N(C)C)[C@H]2O)[C@](C)(O)C[C@@H](C)CN(C)[C@H](C)[C@@H](O)[C@]1(C)O [Azithromycin], which growth is on record?
A: 0.0413 ± 0.00057

Q: For CC(=O)N(CC(O)CN(C(C)=O)c1c(I)c(C(=O)NCC(O)CO)c(I)c(C(=O)NCC(O)CO)c1I)c1c(I)c(C(=O)NCC(O)CO)c(I)c(C(=O)NCC(O)CO)c1I (stereo not given) [Iodixanol], which growth is on record?
A: 0.1415 ± 0.00091

Q: How did the growth turn out when CN1CCN2c3ccccc3Cc3ccccc3C2C1 (stereo not given) [Mianserine hydrochloride] was run?
A: 0.17 ± 0.0078

Q: Clc1ccc2nsnc2c1NC1=NCCN1 [Tizanidine HCl] was tested. Which growth did it give?
A: 0.142 ± 0.0064

Q: With CC(=O)[C@H]1CC[C@H]2[C@@H]3CCC4=CC(=O)CC[C@]4(C)[C@H]3CC[C@]12C [Progesterone] as the compound, how does the growth read?
A: 0.15 ± 0.012

Q: For C#Cc1cccc(Nc2ncnc3cc(OCCOC)c(OCCOC)cc23)c1 [Erlotinib], which growth is on record?
A: 0.185 ± 0.01

Q: Nc1cc(-c2ccncc2)c[nH]c1=O [Amrinone] was tested. Which growth did it give?
A: 0.162 ± 0.008

Q: COc1cc2nc(N3CCN(C(=O)C4COc5ccccc5O4)CC3)nc(N)c2cc1OC (stereo not given) [Doxazosin mesylate] was tested. Which growth did it give?
A: 0.0449 ± 0.0026

Q: For CN1CCN(CCCN2c3ccccc3Sc3ccc(S(=O)(=O)N(C)C)cc32)CC1 [Thioproperazine dimesylate], which growth is on record?
A: 0.173 ± 0.0023

Q: For O=c1[nH]c(=O)n([C@H]2C[C@H](O)[C@@H](CO)O2)cc1C(F)(F)F [Trifluridine], which growth is on record?
A: 0.135 ± 0.0027

Q: With COc1ccc2cc(CCC(C)=O)ccc2c1 [Nabumetone] as the compound, how does the growth read?
A: 0.14 ± 0.0083

Q: CCN(CC)CCNC(=O)c1cc(Br)c(N)cc1OC [Bromopride] was tested. Which growth did it give?
A: 0.1557 ± 0.00098

Q: With O=C1C(O)=C(O)C(=O)C(O)=C1O [Tetrahydroxy-1,4-quinone hydrate] as the compound, how does the growth read?
A: 0.142 ± 0.0053

Q: How did the growth turn out when CC(=O)N(O)CCCCCNC(=O)CCC(=O)N(O)CCCCCNC(=O)CCC(=O)N(O)CCCCCN [Deferoxamine mesylate] was run?
A: 0.0625 ± 0.00017

Q: With O=c1cc(-c2ccc(O)c(O)c2)oc2cc(O)cc(O)c12 [Luteolin] as the compound, how does the growth read?
A: 0.0518 ± 0.0022

Q: For Nc1nc(=O)c2nc(CNc3ccc(C(=O)N[C@@H](CCC(=O)O)C(=O)O)cc3)cnc2[nH]1 [Folic acid], which growth is on record?
A: 0.1653 ± 0.0014

Q: Which growth does the source give for O=C(O)CNC(=O)C(CS)Cc1ccccc1 (stereo not given) [Thiorphan] here?
A: 0.167 ± 0.0089

Q: Which growth does the source give for CC1(C)S[C@@H]2[C@H](NC(=O)[C@H](NC(=O)N3CCNC3=O)c3ccccc3)C(=O)N2[C@H]1C(=O)O [Azlocillin sodium salt] here?
A: 0.152 ± 0.015

Q: How did the growth turn out when Clc1cnccn1 [2-Chloropyrazine] was run?
A: 0.196 ± 0.0073

Q: O=C(C1CCCCC1)N1CC(=O)N2CCc3ccccc3C2C1 (stereo not given) [Praziquantel] was tested. Which growth did it give?
A: 0.141 ± 0.0052

Q: For C#C[C@]1(O)CC[C@H]2[C@@H]3CCC4=CC(=O)CC[C@@H]4[C@H]3CC[C@@]21CC [Norgestrel-(-)-D], which growth is on record?
A: 0.145 ± 0.007

Q: With CCCCOc1ccc(C(=O)CCN2CCCCC2)cc1 [Dyclonine hydrochloride] as the compound, how does the growth read?
A: 0.144 ± 0.0069

Q: How did the growth turn out when CC1CCc2c(N3CCC(O)CC3)c(F)cc3c(=O)c(C(=O)O)cn1c23 (stereo not given) [Nadifloxacin] was run?
A: 0.04117 ± 0.00023

Q: OC(c1cc(C(F)(F)F)nc2c(C(F)(F)F)cccc12)C1CCCCN1 (stereo not given) [Mefloquine hydrochloride] was tested. Which growth did it give?
A: 0.0398 ± 0.00036
